Results filed as inconclusive are left out. Active and inactive are the calls of the source. The call rests on the fitted dose curve; in most records, active means well fitted curve in the direction sought with a large enough effect; inconclusive means small, poorly fitted or top-dose-only effect, or another doubt; inactive means no such curve, though single readings can be large; an effect the other way counts as inactive or inconclusive.
Tests used:
[1] = tested on: MCC-26; assay: qHTS assay to identify novel small-molecules to repurpose for Merkel cell carcinoma treatment (AID 1296009); conditions: MCC and control cell lines, CellTiter-Glo viability, 72 h; series mostly up to 46 µM; further: nearly all actives have a fitted effect of over 60% in size
In short: (§1)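 72 hr, 37 degree celsius; NPC 8-pt / MIPE 11-pt dose response; compound pinned in DMSO; CellTiter-Glo, 10 min RT, luminescence; normalized to no-cell and DMSO controls.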

[2] = tested on: MKL-1; assay: as above; conditions: MCC and control cell lines, CellTiter-Glo viability, 72 h; series mostly up to 46 µM
In short: as §1

[3] = tested on: MKL-2; assay: as above; conditions: MCC and control cell lines, CellTiter-Glo viability, 72 h; series mostly up to 46 µM
In short: as §1

[4] = tested on: NIH3T3; assay: as above; conditions: MCC and control cell lines, CellTiter-Glo viability, 72 h; at 44.8 µM (top of the series) unless noted
In short: as §1

[5] = tested on: UISO; assay: as above; conditions: MCC and control cell lines, CellTiter-Glo viability, 72 h; series mostly up to 46 µM
In short: as §1

[6] = tested on: WaGa; assay: as above; conditions: MCC and control cell lines, CellTiter-Glo viability, 72 h; series mostly up to 46 µM
In short: as §1

[7] = tested on: C33A; assay: Primary qHTS to identify gynecologic anti-cancer compounds using libraries of approved drugs and bioactive compounds (AID 1345084); conditions: Gynecologic cancer cell panel viability, ATPlite luminescence, 48 h; series mostly up to 57.5 µM; further: nearly all actives have a fitted effect of over 55% in size
In short: (§2)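 Five-concentration response, 48 h; readout is ATP-driven luciferase luminescence.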

[8] = tested on: CAOV3; assay: as above; conditions: Gynecologic cancer cell panel viability, ATPlite luminescence, 48 h; series mostly up to 57.5 µM
In short: as §2

[9] = tested on: CASKI; assay: as above; conditions: Gynecologic cancer cell panel viability, ATPlite luminescence, 48 h; series mostly up to 57.5 µM
In short: as §2

[10] = tested on: Es-2; assay: as above; conditions: Gynecologic cancer cell panel viability, ATPlite luminescence, 48 h; series mostly up to 57.5 µM
In short: as §2

[11] = tested on: HeLa; assay: as above; conditions: Gynecologic cancer cell panel viability, ATPlite luminescence, 48 h; series mostly up to 57.5 µM
In short: as §2

[12] = tested on: Hek293T; assay: as above; conditions: Gynecologic cancer cell panel viability, ATPlite luminescence, 48 h, control line for the selectivity index; series mostly up to 57.5 µM
In short: as §2

[13] = tested on: JEG-3; assay: as above; conditions: Gynecologic cancer cell panel viability, ATPlite luminescence, 48 h; series mostly up to 57.5 µM
In short: as §2

[14] = tested on: OV90; assay: as above; conditions: Gynecologic cancer cell panel viability, ATPlite luminescence, 48 h; series mostly up to 57.5 µM
In short: as §2

[15] = tested on: PA-1; assay: as above; conditions: Gynecologic cancer cell panel viability, ATPlite luminescence, 48 h; series mostly up to 57.5 µM
In short: as §2

[16] = tested on: Tov-21-G; assay: as above; conditions: Gynecologic cancer cell panel viability, ATPlite luminescence, 48 h; series mostly up to 57.5 µM
In short: as §2

[17] = tested on: Tov112D; assay: as above; conditions: Gynecologic cancer cell panel viability, ATPlite luminescence, 48 h; series mostly up to 57.5 µM
In short: as §2

[18] = Drug repurposing screens with cells derived from glioblastoma tumor samples (AID 1345199); conditions: GBM patient neurospheres viability, ATP luminescence, 48 h; further: nearly all actives have a fitted effect of over 40% in size
In short: (§3)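 Four patient lines of CD133+ GBM neurospheres were screened at several concentrations; hits were retested in those lines plus three slower-growing GBM lines, using 48-hour treatment and ATP-based viability.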

[19] = tested on: astro; assay: as above; conditions: viability, ATP luminescence, 48 h; series mostly up to 45.9 µM
In short: as §3

[20] = tested on: SKOV3; assay: Primary qHTS to identify gynecologic anti-cancer compounds using libraries of approved drugs and bioactive compounds (AID 1345084); conditions: Gynecologic cancer cell panel viability, ATPlite luminescence, 48 h; series mostly up to 57.5 µM; further: nearly all actives have a fitted effect of over 55% in size
In short: as §2

[21] = at 45.9 µM (top of the series), tumour line B
[22] = at 45.9 µM (top of the series), tumour line D
[23] = at 46.1 µM (top of the series), tumour line C
[24] = at 46 µM (top of the series), tumour line A
On the % scale 0 is the no-effect control and ±100 the full control effect.

C[C@H]1O[C@H](O[C@H]2[C@H](O)[C@@H](O)[C@@H](O[C@H]3[C@H](O)[C@@H](O)[C@H](O)O[C@@H]3CO)O[C@@H]2CO)[C@H](O)[C@@H](O)[C@@H]1N[C@H]1C=C(CO)[C@@H](O)[C@H](O)[C@H]1O
inactive: Potency [1] | Potency [2] | Potency [3] | outcome [4] | Potency [5] | Potency [6] | Potency [7] | Potency [8] | Potency [9] | Potency [10] | Potency [11] | Potency [12] | Potency [13] | Potency [14] | Potency [15] | Potency [16] | Potency [17] | activity, negative = cell killing [18, 21] -6.62% | activity, negative = cell killing [18, 22] 5.79% | activity, negative = cell killing [18, 23] -10.2% | Potency [19]

CC(O)COc1ccccc1 (stereo not given)
inactive: Potency [1] | Potency [2] | Potency [3] | Potency [5] | Potency [6] | Potency [7] | Potency [8] | Potency [9] | Potency [10] | Potency [11] | Potency [12] | Potency [13] | Potency [14] | Potency [15] | Potency [20] | Potency [16] | Potency [17] | activity, negative = cell killing [18, 21] -16.3% | activity, negative = cell killing [18, 22] 2.5% | activity, negative = cell killing [18, 24] -19.2% | activity, negative = cell killing [18, 23] -0.412% | Potency [19]

CC1(C)S[C@@H]2[C@H](NC(=O)Cc3ccccc3)C(=O)N2[C@H]1C(=O)O (tested in a mixture with another compound)
inactive: Potency [1] | Potency [2] | Potency [3] | outcome [4] | Potency [5] | Potency [6] | Potency [7] | Potency [9] | Potency [10] | Potency [11] | Potency [12] | Potency [13] | Potency [14] | Potency [15] | Potency [20] | Potency [16] | Potency [17] | activity, negative = cell killing [18, 21] -3.74% | activity, negative = cell killing [18, 22] -13.1% | activity, negative = cell killing [18, 24] -22.7% | activity, negative = cell killing [18, 23] -9.44% | Potency [19]

CCN(CC)C(C)CN1c2ccccc2Sc2ccccc21 (stereo not given)
inactive: Potency [1] | Potency [2] | Potency [3] | outcome [4] | Potency [5] | Potency [6] | Potency [7] | Potency [9] | Potency [10] | Potency [11] | Potency [12] | Potency [13] | Potency [14] | Potency [15] | Potency [20] | Potency [16] | Potency [17] | Potency [19]

Cc1ncc([N+](=O)[O-])n1CC(O)CCl (stereo not given)
inactive: Potency [1] | Potency [2] | Potency [3] | Potency [5] | Potency [6] | Potency [7] | Potency [8] | Potency [9] | Potency [10] | Potency [11] | Potency [12] | Potency [13] | Potency [14] | Potency [15] | Potency [20] | Potency [16] | Potency [17] | activity, negative = cell killing ([18]; at 20 µM (top of the series), tumour line C) -11.2% | activity, negative = cell killing ([18]; at 21.2 µM (top of the series), tumour line B) -18% | activity, negative = cell killing ([18]; at 21.2 µM (top of the series), tumour line D) -1.81% | activity, negative = cell killing ([18]; at 21.3 µM (top of the series), tumour line A) -11.7% | Potency [19]
